# In PubChem BioAssay AID628 (Vanderbilt High Throughput Screening Facility, 2007):
# The campaign covered roughly 64,000 compounds. About 2,200 (3.4%) were called active. What follows is part of a selection rich in actives, with near analogues and random picks from the rest. Unmarked numbers belong to inactive results.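 Rule for the calls: active = calcium fluorescence response, raw or row-and-column corrected B-score, differing from the plate sample mean either way at a set confidence level, mostly lower; inactive = the rest.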
# Molecular target: Muscarinic acetylcholine receptor M1 (Rattus norvegicus) (UniProt P08482)
# Experiment: blocks the rat M1 muscarinic receptor response to acetylcholine (AID 628)
# Details: CHO-M1 cells, Fluo-4 calcium, ACh EC80 antagonist mode; at 10 µM; hits give low values
# Muscarinic acetylcholine receptor M1 (Rattus norvegicus), sequence (P08482 whole entry, looked up): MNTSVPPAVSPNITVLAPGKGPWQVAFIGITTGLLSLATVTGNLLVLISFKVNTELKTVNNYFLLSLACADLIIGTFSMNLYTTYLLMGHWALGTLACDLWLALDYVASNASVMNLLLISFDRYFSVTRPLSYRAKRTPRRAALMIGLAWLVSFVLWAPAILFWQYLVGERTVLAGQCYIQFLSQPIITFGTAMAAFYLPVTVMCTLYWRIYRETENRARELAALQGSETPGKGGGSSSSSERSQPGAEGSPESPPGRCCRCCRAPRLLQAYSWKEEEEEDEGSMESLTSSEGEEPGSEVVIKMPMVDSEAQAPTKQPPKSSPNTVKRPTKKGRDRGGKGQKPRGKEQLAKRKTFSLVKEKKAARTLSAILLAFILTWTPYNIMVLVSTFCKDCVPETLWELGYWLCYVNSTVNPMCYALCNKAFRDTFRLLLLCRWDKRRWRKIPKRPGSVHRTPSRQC
row,Structure (SMILES),B-score
1,COCCn1c(CN(Cc2ccccc2)Cc2ccccc2)nc2c1c(=O)n(C)c(=O)n2C,0.00241
2,COc1ccc(S(=O)(=O)NC(CC(=O)NCc2ccccc2OC)c2ccco2)cc1 (configuration not stated),-0.297
3,O=S(=O)(CCc1nc2ccccc2o1)c1ccc(Cl)cc1,-2.24 (active)
4,COc1cc(OC)c(C(=O)NC2CC(C)(C)NC(C)(C)C2)cc1OC,-2.14 (active)
5,Cc1ccc(NC(=O)CN(C)S(=O)(=O)c2cnc[nH]2)cc1C,0.0747
6,Cc1cc(C)cc(NC(=O)C2CCN(c3nc(C)cc(C)n3)CC2)c1,0.673
7,COc1cc(-c2noc(C3CCCN(S(=O)(=O)c4cccc(Cl)c4)C3)n2)cc(OC)c1OC (configuration not stated),0.77
8,CC(C)OCCCNc1nc2c(c(=O)n(Cc3ccccc3F)c(=O)n2C)n1C,-0.366
9,O=C(O)c1ccc(-n2cccc2)cc1O,-0.249
10,CCOC(=O)c1c(C)[nH]c(C(=O)COc2ccc3c(c2)OCO3)c1C,-0.104
11,CCCCNc1nc2c(c(=O)n(C)c(=O)n2C)n1Cc1cccc(OC)c1,-0.0697
12,CC(=O)N1CCN(C(=O)Nc2cccc(C(F)(F)F)c2)CC1,-0.154
13,COc1ccc(CCNc2ncnc3nc[nH]c23)cc1OC,-0.37
14,CCCCNC(=O)CSc1nnc(-c2ccco2)n1C,-0.326
15,CCOc1cc(S(=O)(=O)NCc2ccc3c(c2)OCO3)ccc1F,0.637
16,Cc1cccn2c(=O)c3cc(C#N)c(=NC(=O)c4cccnc4)n(CC4CCCO4)c3nc12 (configuration not stated),-1.9 (active)
17,CCC/C(O)=C1\C(=O)CC(C)(C)CC1=Nc1ccccc1OC,-1.93 (active)
18,CCOC(=O)c1c(C2CC2)csc1NC(=O)CSCc1c(C)noc1C,-0.892
19,C=CCn1c2ccccc2c2nnc(SC(CC)C(=O)Nc3nc(C)c(C(=O)OCC)s3)nc21 (configuration not stated),0.9
20,COc1ccc(OCC(=O)N2CCOCC2)cc1,-0.0545
21,CCOC(=O)C(CC)Sc1ncnc2c1nnn2-c1ccc(F)cc1 (configuration not stated),0.284

row,Structure (SMILES),B-score
1,Cn1c(=NC(=O)C2CC2)sc2cc(F)cc(F)c21,-2.24
2,COC(=O)c1ccc(C2C3=C(Nc4nnnn42)c2ccccc2OC3)cc1 (configuration not stated),-2.33 (active)
3,CN(CC(=O)NC1CCCCC1)S(=O)(=O)c1ccc(Br)s1,-1.64
4,CCOc1cccc(-c2nn3c(-c4ccccn4)nnc3s2)c1,-0.924
5,C=C(Br)Cn1c(CCCC)nc2ccccc21,0.344
6,O=C(c1ccccc1)c1ccc(OC(=O)N2CCCC2)cc1,-0.578
7,COc1cc(-c2nc(S(=O)(=O)c3ccc(Cl)cc3)c(N(C)C)o2)cc(OC)c1OC,0
8,CCOC(=O)C1CCN(C(=O)c2oc3ccc(S(=O)(=O)N4CCCCCC4)cc3c2C)CC1,-0.942
9,Cc1ccc(S(=O)(=O)N2CCC(N3CCCCCC3)CC2)cc1,-0.781
10,CCn1c(=N)n(CC(=O)c2cccc(OC)c2)c2ccccc21,-6.64 (active)
11,COc1ccc(CCn2c(=N)c(C(=O)NCc3ccco3)cc3c(=O)n4cccc(C)c4nc32)cc1,-2.38 (active)
12,COc1cc(C2C(C(=O)Nc3ccccc3OC)=C(C)Nc3ncnn32)ccc1O (configuration not stated),-0.653
13,Cc1cccc(N2CCN(Cc3c(C)n(C)n(-c4ccccc4)c3=O)CC2)c1C,-9.51 (active)
14,CCN1CCCC1CNc1ncnc2c1[nH]c1ccc(F)cc12 (configuration not stated),0.215
15,Cc1c(C(=O)OCC(=O)N(CCC#N)c2ccccc2)oc2c1ccc1ccccc12,0.252
16,CCOC(=O)C1CCCN(C(=O)C2CCN(c3nnc(-n4cccc4)s3)CC2)C1 (configuration not stated),-0.147
17,CCOC(=O)Cn1c(N)c(C(=O)OC)sc1=S,0.106
18,CC1CCc2c(sc3c2C2=NS(=O)(=O)CCN2C=N3)C1 (configuration not stated),-0.133
19,COc1cc(C2C(C#N)=C(C)NC3=C2C(=O)CC(C)(C)C3)ccc1O (configuration not stated),0.109
20,CCOC(=O)c1c(NC(=O)CSc2nnc(CN3CCOCC3)n2C)sc2c1CCCC2,-2.5 (active)
21,CCCCOc1ccc(C(C)(O)CCN2CCOCC2)cc1 (configuration not stated),-1.77 (active)

row,Structure (SMILES),B-score
1,COc1ccccc1-c1cc(C(=O)NCCCn2ccnc2)no1,-0.17
2,c1ccc(-c2nnc3n2NC(c2ccc4c(c2)OCO4)S3)cc1 (configuration not stated),-0.212
3,COc1ccc(Cl)cc1NC(=O)c1oc(C)nc1C,-0.215
4,CCCc1[nH]nc2c1C(c1ccc(OC)c(Cn3nc(C)c(Br)c3C)c1)C(C#N)=C(N)O2 (configuration not stated),-0.527
5,CCCCOCCCNC(=O)c1ccccc1OCC,0.466
6,O=S(=O)(O)c1nc2ccccc2n1Cc1ccc(Cl)cc1Cl,0.452
7,COc1ccc(CNC(=O)c2cc3c(=O)n4ccccc4nc3n(CC3CCCO3)c2=N)cc1 (configuration not stated),-1.29
8,CCN(CC)C(=O)CCC(=O)Nc1ccc(C(=O)OC)cc1,-0.0517
9,O=C(Cc1cccs1)N1CCCC(c2nc(-c3ccc(S(=O)(=O)N4CCCC4)cc3)no2)C1 (configuration not stated),-2.63 (active)
10,O=C1CCCC2=C1C(c1cccs1)n1nc(SCc3ccccc3)nc1N2 (configuration not stated),1.97
11,CCOC(=O)C1CCN(Cc2coc3ccc(Cl)cc3c2=O)CC1,-5.08 (active)
12,COc1ccccc1OCCC(=O)OCC(=O)NC(=O)NC(C)(C)C,-0.989
13,CN(CC(=O)NC1CCCCC1)S(=O)(=O)c1cccc2cccnc12,-0.865
14,Cc1ccc(-n2nc3c(c2NC(=O)CCC2CCCCC2)CS(=O)C3)cc1 (configuration not stated),0.299
15,O=C(CN(c1ccc2c(c1)OCCO2)S(=O)(=O)c1ccccc1)Nc1ccc2c(c1)OCO2,0.461
16,O=C(NCC(F)(F)F)Nc1nnc(C(F)(F)F)s1,-1.96 (active)
17,Cc1nc(NCCN)c(C#N)c2c1COC(C)(C)C2,0.614
18,COc1ccc(N2C(=O)CC(N3CCC(C(N)=O)CC3)C2=O)cc1 (configuration not stated),-0.21
19,O=c1c2ccccc2oc2nc3n(c(=O)c12)CCCS3,0.0394
20,CCCc1[nH]nc2c1C(c1c(C)nn(-c3ccccc3)c1Cl)C(C#N)=C(N)O2 (configuration not stated),-0.557
